Data on 29 molecules can be found in PubChem BioAssay (Tox21).

A number with no mark means an inactive call. Results filed as inconclusive are left out. The source made the active and inactive calls. Unless noted, the call rests on the fitted dose curve; in most records, active means well fitted curve in the direction sought with a large enough effect in the repeat runs; inconclusive means weak or mixed curves; inactive means no such curve, though single readings can be large; an effect the other way counts as inactive or inconclusive.

Assay [1] is described as follows: qHTS assay to identify small molecule antagonists of the progesterone receptor (PR) signaling pathway - cell viability counter screen (AID 1346798). Further: nearly all actives have a fitted effect of over 50% in size. Further: potency means the concentration at half of the fitted maximal effect. The method, boiled down: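 PR-UAS-bla HEK293T cells, 3,000/well in 2% charcoal-stripped FBS medium, dosed with compounds plus R5020 agonist and incubated 16 h at 37C. Viability then measured in the same wells by CellTiter-Glo luminescence after 30 min at RT.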

The target in assay [2] is Thyrotropin-releasing hormone receptor (Homo sapiens) (UniProt P34981). Briefly: qHTS assay to identify small molecule antagonists of the thyrotropin-releasing hormone receptor (TRHR) signaling pathway (AID 1346877; active means well fitted inhibition curve with a large enough effect in the repeat runs, not every such curve was filed as active; further: series mostly up to about 51 µM). The procedure, abridged: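 Calcium signal in dye-loaded TRHR/HEK293 cells; compounds added 5 min before TRH (1 nM final); fluorescence monitored 3 min at 1 s steps.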

Assay [3] has the same target. Briefly: qHTS assay to identify small molecule agonists of the thyrotropin-releasing hormone receptor (TRHR) signaling pathway (AID 1346891; calls by dose curve; further: potency means the concentration at half of the fitted maximal effect; on activation: series mostly up to about 58 µM). The method, boiled down: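 HEK293 cells expressing TRHR plated 18 h at 37 C/5% CO2, calcium dye-loaded 2 h at 37 C, then compound added (agonist mode); kinetic calcium fluorescence read 3 min at 1 s intervals; 15 concentrations in triplicate.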

A short description of assay [4]: Human pregnane X receptor (PXR) small molecule agonists, qHTS cell viability counter screen (AID 1346977). Further: nearly all actives have a fitted effect of over 50% in size. Further: potency means the concentration at half of the fitted maximal effect. The procedure, abridged: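 PXR-Luc HepG2 cells (2,000/well, 5% charcoal-stripped FBS) preincubated 5 hr, then exposed to compounds 24 hr at 37 C. Viability read in the same wells by CellTiter-Fluor fluorescence, reagent added at 23 hr, 1 hr incubation.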
The nature of assay [5]: qHTS assay to identify small molecule agonists of the progesterone receptor (PR) signaling pathway - cell viability counter screen (AID 1346799; calls by dose curve; further: nearly all actives have a fitted effect of over 45% in size; further: potency means the concentration at half of the fitted maximal effect). The procedure, abridged:
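Counter screen in the PR-UAS-bla HEK293T wells (2% charcoal-stripped FBS, 16 h compound exposure at 37 C) after the bla read. CellTiter-Glo added, 30 min at room temperature, luminescence read as cell viability.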

A short description of assay [6]: qHTS assay to identify small molecule agonists of the TGF-beta/Smad signaling pathway - cell viability counter screen (AID 1346829). Further: nearly all actives have a fitted effect of over 45% in size. Further: potency means the concentration at half of the fitted maximal effect. The method, boiled down: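 HEK 293T SBE-bla line, 5 hr compound exposure at 37 C, multiplexed CellTiter-Glo viability read by luminescence.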
The nature of assay [7]: qHTS assay to identify small molecule agonists of the TGF-beta/Smad signaling pathway (AID 1346859; active means well fitted activation curve with a large enough effect in the signal ratio in the repeat runs, not every such curve was filed as active; the % refers to the signal ratio; further: series mostly up to about 77 µM). The method, boiled down:
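SBE-bla HEK293T cells plated overnight, then compound exposure for 5 h at 37 C. Beta-lactamase reporter read with LiveBLAzer B/G FRET substrate after 2 h at room temperature, fluorescence at 405 nm excitation, 460/530 nm emission.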

Assay [8] can be described thus: qHTS assay to identify small molecule antagonists of the TGF-beta/Smad signaling pathway - cell viability counter screen (AID 1346824). Further: nearly all actives have a fitted effect of over 50% in size. Further: potency means the concentration at half of the fitted maximal effect. The procedure, abridged: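 Cytotoxicity counter-screen run in the same wells as the beta-lactamase Smad reporter read: CellTiter-Glo luminescence after 30 min at room temperature. HEK 293T SBE-bla cells had 5 hr compound exposure at 37 C with TGF-beta1 (0.25 ng/mL stock).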

Sequence of Thyrotropin-releasing hormone receptor (Homo sapiens) (P34981 whole entry, looked up): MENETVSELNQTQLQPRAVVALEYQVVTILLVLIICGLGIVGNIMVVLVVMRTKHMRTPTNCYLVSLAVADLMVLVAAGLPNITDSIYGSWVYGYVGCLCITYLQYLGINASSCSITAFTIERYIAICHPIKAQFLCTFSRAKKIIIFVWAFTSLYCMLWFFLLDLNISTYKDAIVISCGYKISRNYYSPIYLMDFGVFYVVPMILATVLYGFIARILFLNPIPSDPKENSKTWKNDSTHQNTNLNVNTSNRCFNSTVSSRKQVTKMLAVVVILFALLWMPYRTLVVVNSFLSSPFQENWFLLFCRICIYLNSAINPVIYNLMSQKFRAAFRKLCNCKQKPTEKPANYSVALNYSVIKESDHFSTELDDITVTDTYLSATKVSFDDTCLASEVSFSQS

For the molecule `O=C(Nc1cccc(C(F)(F)F)c1)c1cc(Br)cc(Br)c1O`, the Potency in assay [1] was 21.7 µM (active); in assay [4] it was 2.73 µM (active). For the same molecule, the Potency result in assay [2] and in assay [3] was “inactive” in each case.

Turning to `Cc1cc(O)c(C(C)(C)C)cc1C(C)(C)C`, the figures for the Potency in assay [5] and in assay [6] were 48.6 µM (active) and 49 µM (active), respectively. Also, the Potency result in assay [7] and in assay [3] was “inactive” in each case.

Regarding `CCCCC(CC)CN=C(N)NC(N)=NCCCCCCN=C(N)NC(N)=NCC(CC)CCCC` (centres undefined), the Potency was 19 µM (active) in assay [8], 23.9 µM (active) in assay [6] and 16.8 µM (active) in assay [4]. Further, the Potency entry in assay [2] and in assay [3] was “inactive” each time.

Regarding `OCc1c[nH]c2ccccc12`, the Potency entry in assay [8], in assay [2] and in assay [3] was “inactive” in each case.

As for `CCCCCCCC[N+](CCCCCCCC)(CCCCCCCC)CCCCCCCC`, the values for the Potency in assay [1], in assay [8] and in assay [6] were 30.6 µM (active), 48.9 µM (active) and 43.6 µM (active), respectively. Further, the Potency result in assay [2] and in assay [3] was “inactive” throughout.

Consider `CC(C)(C)CC(C)(C)c1ccc(O)c(Cc2ccc(Cl)cc2Cl)c1`, for which the Potency in assay [5] was 33.5 µM (active); in assay [8], 21.3 µM (active); in assay [6], 19 µM (active); in assay [4], 18.8 µM (active). Also, the Potency result in assay [2] and in assay [3] was “inactive” throughout.

Take `CCCC(c1cc(C(C)(C)C)c(O)cc1C)c1cc(C(C)(C)C)c(O)cc1C`: the Potency in assay [1] was 22 µM (active); in assay [8], 24.8 µM (active); in assay [6], 24.8 µM (active); in assay [4] it was 17.4 µM (active). Further, the Potency result in assay [2] and in assay [3] was “inactive” throughout.

Take `CCCCC(CC)COC(=O)c1ccccc1C(=O)O` (centres undefined): the Potency result in assay [1], in assay [8], in assay [6], in assay [3] and in assay [4] was “inactive” in each case.

As to `C/C=C1/C(=O)C[C@H]2[C@@H]3CCC4=CC(=O)CC[C@]4(C)[C@H]3CC[C@]12C`, the Potency entry in assay [8] and in assay [6] was “inactive” throughout.

Take `Cc1[nH]nc2c1N=C(c1ccccc1Cl)c1cc([N+](=O)[O-])ccc1N2`: the Potency in assay [4] was 13.7 µM (active).

As to `CCN(CC)CCNC(=O)c1c(C)[nH]c(/C=C2\C(=O)Nc3ccc(F)cc32)c1C`, the Potency in assay [1] and in assay [4] was 11.9 µM (active) throughout. Besides, the Potency result in assay [8], in assay [7], in assay [2] and in assay [3] was “inactive” each time.

On to `CC(C)(C)C(=O)OCOC(=O)C1N2C(=O)CC2S(=O)(=O)C1(C)C` (centres undefined), for which the Potency entry in assay [5], in assay [8], in assay [6], in assay [7], in assay [2] and in assay [3] was “inactive” throughout. Also, the Potency result in assay [4] is “inactive”.

As to `Cc1cccc2c1cc1ccc3cccc4ccc2c1c34`, the Potency entry in assay [1], in assay [8], in assay [6], in assay [2], in assay [3] and in assay [4] was “inactive” in each case.

With `CN(C)C(=O)C1(N2CCCCC2)CCN(CC[C@@]2(c3ccc(Cl)c(Cl)c3)CN(C(=O)c3ccccc3)CCO2)CC1`, the Potency is 20.3 µM (active) in assay [5] and 25.5 µM (active) in assay [4]. The Potency result in assay [7] and in assay [3] was “inactive” in each case.

As to `CCCCCCCCCOC(=O)c1ccc(O)cc1`, the Potency entry in assay [8] and in assay [7] was “inactive” in each case.

With `CCOc1ccc2nc3cc(N)ccc3c(N)c2c1`, the Potency entry in assay [5], in assay [8], in assay [6], in assay [2] and in assay [3] was “inactive” each time.

For `CCCCC(CC)COP(=O)(O)OCC(CC)CCCC` (centres undefined), the Potency result in assay [8], in assay [6], in assay [7], in assay [2] and in assay [3] was “inactive” each time.

In the case of `CC(=O)S[C@@H]1CC2=CC(=O)CC[C@]2(C)[C@H]2CC[C@@]3(C)[C@@H](CC[C@@]34CCC(=O)O4)[C@H]12`, the Potency in assay [1] was 24.3 µM (active). The Potency entry in assay [8], in assay [6], in assay [2], in assay [3] and in assay [4] was “inactive” throughout.

As for `CNc1ccc(O)cc1`, the Potency result in assay [2] and in assay [3] was “inactive” in each case. Besides, in assay [4], the Potency was 61 µM (active).

On to `CC1=C(C(=O)OC(C)C)C(c2cccc([N+](=O)[O-])c2)C(C(=O)OC2CN(C(c3ccccc3)c3ccccc3)C2)=C(N)N1` (centres undefined), for which the Potency entry in assay [8], in assay [7], in assay [2] and in assay [3] was “inactive” in each case. The Potency in assay [4] was 16.8 µM (active).

For the molecule `CN(C)c1ccc(C2(c3ccc(N(C)C)cc3)OC(=O)c3cc(N(C)C)ccc32)cc1`, the Potency entry in assay [5], in assay [8], in assay [6], in assay [7], in assay [2] and in assay [3] was “inactive” each time. Moreover, the Potency result in assay [4] was “inactive”.

For the molecule `Oc1cccc(-c2c3nc(c(-c4cccc(O)c4)c4ccc([nH]4)c(-c4cccc(O)c4)c4nc(c(-c5cccc(O)c5)c5ccc2[nH]5)CC4)C=C3)c1`, the Potency result in assay [8], in assay [6] and in assay [7] was “inactive” throughout. In assay [4], the Potency was 15 µM (active).

Turning to `Cc1cc(=O)oc2cc(N(C)C)ccc12`, the Potency result in assay [8], in assay [6], in assay [2] and in assay [3] was “inactive” in each case.

Consider `Cc1cc(O)c2ccccc2c1O`, for which the Potency in assay [8] was 19 µM (active); in assay [6] it was 23.9 µM (active); in assay [4] it was 16.8 µM (active). In addition, the Potency entry in assay [2] and in assay [3] was “inactive” in each case.

In the case of `O=C1CCCc2c1cc1ccc3cccc4ccc2c1c34`, the Potency entry in assay [1], in assay [8], in assay [2] and in assay [3] was “inactive” each time.

As to `CCCC(=O)OC[C@@H](OC(=O)CCC)[C@@H](OC(=O)CCC)[C@H](Cn1c2nc(=O)[nH]c(=O)c-2nc2cc(C)c(C)cc21)OC(=O)CCC`, the Potency result in assay [1], in assay [8] and in assay [2] was “inactive” in each case. Moreover, in assay [3], the Potency was 13.5 µM (active).

As to `O=C(Nc1cccc(Cl)c1)OCC#CCCl`, the Potency in assay [1] and in assay [4] was 54.5 µM (active) each time. In addition, the Potency result in assay [8], in assay [6], in assay [2] and in assay [3] was “inactive” throughout.

Regarding `OCCN(CCO)c1nc(N2CCCCC2)c2nc(N(CCO)CCO)nc(N3CCCCC3)c2n1`, the Potency entry in assay [8] and in assay [2] was “inactive” each time. Besides, in assay [3], the Potency is 12 µM (active).

With `CC[C@@]1(O)C(=O)OCc2c1cc1n(c2=O)Cc2cc3c(CN(C)C)c(O)ccc3nc2-1`, the Potency result in assay [8] and in assay [6] was “inactive” throughout.
